Compound activity (PubChem BioAssay)
HT1080NT lethal: kills 2HG-producing HT-1080-NT fibrosarcoma cells; HT-1080-NT fibrosarcoma viability, CellTiter-Glo ATP luminescence, 48 h; Potency, µM (top dose mostly 46.1 µM), for the others: at the highest dose activity, negative = less viability, most hits filed as cytotoxic; hit rate 1.6% among 360,000; AID 686970;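 note: NT is the 2HG producing partner of a matched IDH1 knockdown line; potency is the fitted concentration of half-maximal effect; 0% = DMSO-treated cells and -100% = media-only wells without cells; nearly all actives have a fitted effect of over 55% in size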
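750 cells/well, RPMI + 5% FBS; 2 h settle, compound pin-transfer, 48 h at 37 degrees C. CellTiter-Glo 10 min RT, luminescence. Normalized to DMSO and media-only wells.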
TDP1 cell noCPT: qHTS for Inhibitors of human tyrosyl-DNA phosphodiesterase 1 (TDP1): qHTS in cells in absence of CPT. DT40 Tdp1-/- hTDP1 cells, no CPT, ATP luminescence, 48 h. Potency, µM (titrated, usually from 46.2 µM), for the others: at the highest dose activity change, negative = growth inhibition, most hits filed as inhibitors. hit rate 15% among 420,000. AID 686978, 2013; note: potency is the fitted concentration of half-maximal effect; nearly all actives have a fitted effect of over 55% in size
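Camptothecin absent (DMSO only). Human TDP1-complemented DT40 knockout cells, 400 cells/well, 37 °C for minimum 48 hr; ATP measured via CellTiter-Glo, 30 min dark incubation, luminescence.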
HT1080 IDH1KD tx: toxicity to HT-1080 IDH1 knockdown cells (counter line). Potency, µM (highest dose often 46.1 µM), for the others: at the highest dose activity, negative = toxicity, usual class: cytotoxic. AID 686971. hit rate 2% among 360,000. HT-1080 IDH1 knockdown viability, ATP luminescence, 48 h;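 note: potency is the fitted concentration of half-maximal effect; 0% = DMSO wells and -100% = cell-free medium wells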
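Viability of IDH1-knockdown HT-1080 fibrosarcoma cells was assessed by CellTiter-Glo after 48 h at 37 °C with titrated compound; concentration-effect curves were classified by fit quality and response size.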
TDP1 cell CPT: growth inhibition of DT40 Tdp1-/-;hTDP1 cells with camptothecin (screen for TDP1 inhibitors); Potency, µM (top dose mostly 46.2 µM), for inactives: at the top dose activity change, negative = growth inhibition, actives largely listed as inhibitors; chicken DT40 Tdp1-/-;hTDP1 cells + 20 nM CPT, ATP luminescence, 48 h; hit rate 12% among 420,000; note: potency is the fitted concentration of half-maximal effect; nearly all actives have a fitted effect of over 55% in size
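Cell growth measured by CellTiter-Glo luminescence after a minimum 48 h, 37 C compound exposure with 20 nM CPT in Tdp1-knockout DT40 cells stably expressing hTDP1, seeded 400/well; qHTS titration format.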
ALOX12 inh: ALOX12 (human) lipoxygenase inhibition. hit rate 1.1% among 580,000. purified 12hLO, xylenol orange hydroperoxide absorbance. P18054. Potency, µM (top dose mostly 108 µM), inactives show at the highest dose activity change, negative = inhibition, actives largely listed as inhibitors; note: potency is the fitted concentration of half-maximal effect
Target sequence (P18054 whole entry, looked up): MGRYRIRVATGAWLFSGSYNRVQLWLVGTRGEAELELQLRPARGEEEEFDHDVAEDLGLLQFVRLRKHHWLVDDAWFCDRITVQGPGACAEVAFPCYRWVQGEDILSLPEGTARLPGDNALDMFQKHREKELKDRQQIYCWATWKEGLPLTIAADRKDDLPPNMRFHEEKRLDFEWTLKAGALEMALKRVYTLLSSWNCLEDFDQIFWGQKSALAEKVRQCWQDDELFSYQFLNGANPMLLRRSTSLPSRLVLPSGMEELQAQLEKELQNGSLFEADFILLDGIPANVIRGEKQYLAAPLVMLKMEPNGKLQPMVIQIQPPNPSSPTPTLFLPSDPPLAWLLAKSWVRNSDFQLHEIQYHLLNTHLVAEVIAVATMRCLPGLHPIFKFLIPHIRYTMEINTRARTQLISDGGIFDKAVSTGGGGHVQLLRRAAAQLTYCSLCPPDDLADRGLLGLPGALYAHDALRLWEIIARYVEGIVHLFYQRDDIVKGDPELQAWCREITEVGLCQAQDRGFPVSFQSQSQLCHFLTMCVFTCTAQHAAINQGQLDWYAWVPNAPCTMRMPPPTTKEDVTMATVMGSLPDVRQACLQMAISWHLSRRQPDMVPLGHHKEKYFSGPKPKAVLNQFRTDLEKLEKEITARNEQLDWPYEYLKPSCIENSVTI
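Hydroperoxide product was detected by ferrous iron/xylenol orange as the 573 to 405 nm absorbance ratio. Arachidonic acid at 40 uM (final) was turned over for 30 min at room temperature by 150 nM human 12hLO, pH 7.0 Hepes buffer, after 15 min compound preincubation.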
IL1B secr inh: inhibitors of inflammasome signaling (IL-1 beta secretion) | AID 743279 | THP-1 LPS/ATP IL-1B secretion, AlphaLISA, 16 h; active compounds read low | activity change, % at 57.5 µM | hit rate 4.7% among 360,000; in the data active = activity change below about -50%; inconclusive = mostly about -30% to -49%
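THP-1 cells pretreated 1 hr with compounds (up to 57.5 uM final), then stimulated with LPS (250 ng/mL final) plus ATP (1.25 mM final); secreted IL-1B measured by AlphaLISA after 16 hr, decreased signal indicating inhibition.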
* marks the source's active call; other numbers are inactive results; [ ] = another dose, or the depositor's remark. Shown is part of a subset that was picked to be rich in hits. Unless noted, calls come from the whole dose curve; as a rule, active = well fitted curve in the direction sought with a large enough effect; inconclusive = small, poorly fitted or top-dose-only effect, or another doubt; inactive = no such curve, though single readings can be large; an effect the other way counts as inactive or inconclusive. Unless noted, % is set by controls: 0 for no effect and ±100 for the full control effect.

CCOC(=O)c1ccc(N2C(=O)c3[nH]nc(-c4ccc(OCC)cc4)c3C2c2ccc(OC)cc2OC)cc1 (stereo not given) was read as TDP1 cell noCPT 18µM*, TDP1 cell CPT 21µM* and ALOX12 inh -23%.
For CC1=C(C(=O)N2CCCCCC2)CC(CC(=O)NCCc2ccccn2)C(=O)N1Cc1ccccc1 (stereo not given) the results were HT1080NT lethal 27%, TDP1 cell noCPT -4%, HT1080 IDH1KD tx 11%, TDP1 cell CPT -20%, ALOX12 inh -1% and IL1B secr inh 9.
Screening c1ccc(-c2ccc(Nc3ccc4ccccc4c3)cc2)cc1 returned ALOX12 inh -29%.
`COCCNC(=O)c1cccc(Nc2nc(-c3ccccc3)c3cc(Cl)ccc3n2)c1` gave HT1080NT lethal -23%, TDP1 cell noCPT 9.2µM*, HT1080 IDH1KD tx inconclusive, TDP1 cell CPT 15µM*, ALOX12 inh -29% and IL1B secr inh -52*.
CCc1ccc(C(=O)c2cn(CC(=O)NCCc3ccccc3)c3nc(C)ccc3c2=O)cc1 was read as TDP1 cell noCPT inconclusive, TDP1 cell CPT inconclusive and ALOX12 inh -33%.
Cc1ccc(SC[C@H](C)CN2CCC(NC(=O)OCc3ccccc3)CCC2=O)cc1 (stereo not given in full) was read as HT1080NT lethal inconclusive, TDP1 cell noCPT inconclusive, HT1080 IDH1KD tx inconclusive, TDP1 cell CPT inconclusive, ALOX12 inh -13% and IL1B secr inh -2.
`O=C1/C(=C/c2cccnc2)Oc2cc(OS(=O)(=O)c3ccc(F)cc3)ccc21` gave HT1080NT lethal -5%, TDP1 cell noCPT inconclusive, HT1080 IDH1KD tx 4%, TDP1 cell CPT 10µM*, ALOX12 inh 6% and IL1B secr inh -22.
`CSCC1CCN(C(=O)CN2CC(c3ccccc3)CC2=O)CC1` (stereo not given) gave ALOX12 inh 22%.
Screening CCOC(=O)c1cnc(-c2ccccc2)nc1Oc1ccc(Cl)c(Cl)c1 returned HT1080NT lethal 8%, TDP1 cell noCPT -4%, HT1080 IDH1KD tx 9%, TDP1 cell CPT -4%, ALOX12 inh 18% and IL1B secr inh 14.
For CCc1ccccc1NC(=S)N=Nc1c(O)n(C)c2ccc(S(=O)(=O)N3CCOCC3)cc12 the results were HT1080NT lethal -12%, TDP1 cell noCPT 5.8µM*, HT1080 IDH1KD tx -22%, TDP1 cell CPT 5.2µM*, ALOX12 inh 1% and IL1B secr inh 0.
O=C1CCCCCN1C1CCN(Cc2ccccc2C(F)(F)F)CC1 was read as ALOX12 inh -7%[176 µM].
For N#C/C(=C(/O)COc1ccccc1)c1nc2ccccc2s1 the results were HT1080NT lethal 0%, TDP1 cell noCPT inconclusive, HT1080 IDH1KD tx 7%, TDP1 cell CPT -17%, ALOX12 inh -2% and IL1B secr inh 8.
COc1ccc(-c2cc(C(C)=O)c(C)n2CCC(=O)Nc2cc(C)ccc2OC)cc1 was read as TDP1 cell noCPT 18µM*, TDP1 cell CPT 16µM* and ALOX12 inh -24%.
O=C(C1CCN(S(=O)(=O)c2cccc3nonc23)CC1)N1CCN(c2ccccc2F)CC1 was read as TDP1 cell noCPT inconclusive, TDP1 cell CPT inconclusive and ALOX12 inh -24%.
For CCCCC(=O)NCC(O)COCc1ccc(OC)cc1 (stereo not given) the results were ALOX12 inh 19%.
CCCS(=O)(=O)NC(=O)C1(C)CCCN(C(=O)CSc2ccccc2)C1 (stereo not given) was read as HT1080NT lethal inconclusive, TDP1 cell noCPT -6%, HT1080 IDH1KD tx 2%, TDP1 cell CPT -5%, ALOX12 inh -54% and IL1B secr inh 0.
Screening COc1ccc(NS(=O)(=O)c2c(C(=O)N3CCCCCC3)c(C)n(C)c2C)cc1 returned HT1080NT lethal 1%, TDP1 cell noCPT 4%, HT1080 IDH1KD tx -9%, TDP1 cell CPT inconclusive, ALOX12 inh -6% and IL1B secr inh inconclusive.
Screening NC(=O)c1ncn([C@@H]2O[C@H](C(=O)Nc3ccc(Oc4ccccc4)nc3)[C@@H](O)[C@H]2O)n1 returned ALOX12 inh 7%.
